# Records with an inconclusive call do not appear. Unmarked numbers belong to inactive results. Calls of active or inactive are those of the source. Calls follow the shape of the dose curve; as a rule, active = well fitted activation curve with a large enough effect in the repeat runs; inconclusive = weak or mixed curves; inactive = no such curve, though single readings can be large or run the other way. Non-standard residues stand in square brackets, D forms with d. Residues, ends and D or L forms follow the SMILES beside them. *: point of attachment. Sta = CC(C)C[C@H](N)[C@@H](O)CC(=O)O; Isovaleryl = CC(C)CC(=O)*
# Biological target: Nuclear receptor subfamily 1 group I member 2 (Homo sapiens) (UniProt O75469)
# Sequence (O75469 whole entry, looked up): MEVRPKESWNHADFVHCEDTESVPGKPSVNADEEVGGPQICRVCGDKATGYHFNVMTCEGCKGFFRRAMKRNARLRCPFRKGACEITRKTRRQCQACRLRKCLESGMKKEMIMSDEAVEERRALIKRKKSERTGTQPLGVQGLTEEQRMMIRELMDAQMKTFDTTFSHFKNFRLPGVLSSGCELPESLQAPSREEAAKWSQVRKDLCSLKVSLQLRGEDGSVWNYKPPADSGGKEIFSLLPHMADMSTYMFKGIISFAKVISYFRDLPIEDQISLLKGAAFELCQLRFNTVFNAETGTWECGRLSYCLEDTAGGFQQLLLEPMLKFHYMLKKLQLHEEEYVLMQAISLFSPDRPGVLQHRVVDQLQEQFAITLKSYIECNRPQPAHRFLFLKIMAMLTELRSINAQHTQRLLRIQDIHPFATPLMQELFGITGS
# Test: Human pregnane X receptor (PXR) small molecule agonists, qHTS assay (AID 1346982); also: nearly all actives have a fitted effect of over 35% in size
# Details: PXR-Luc HepG2, CYP3A4 luciferase reporter, 24 h; series mostly up to 92.4 µM; activation: at the top concentration
# Description: National Center for Advancing Translational Sciences [NCATS]
# NIH Chemical Genomics Center [NCGC]
# U.S. Environmental Protection Agency [EPA]
# National Institutes of Environmental Health Sciences [NIEHS]
# National Toxicology Program [NTP]
# The human pregnane X receptor (hPXR) regulates the expression of several drug metabolizing enzymes and induction of these proteins is a major mechanism for developing drug resistance in cancer. One such key enzyme catalyzing the drug metabolism is cytochrome P450 3A4 (CYP3A4). Changes in CYP3A4 expression affect drug metabolism, thereby reducing the therapeutic efficacy and altering toxicological response to a drug and which finally causes adverse drug interaction. To screen Tox21 libraries for compounds that activate hPXR-mediated CYP3A4 gene expression, PXR-Luc HepG2 cells were used.
# PXR-Luc HepG2 cells were dispensed at 2,000 per well in 5uL of assay medium containing 5% charcoal-stripped FBS into white solid bottom 1536-well plates (Corning Life Sciences, Corning, NY) using a Multidrop Combi (Thermo Scientific, Waltham, MA) dispenser. The assay plates were incubated at 37 C and 5% CO2 for 5hr, and then 23nL of compounds dissolved in DMSO and positive control were transferred using a Pintool station (Wako, San Diego, CA). The assay plates were incubated at 37C and 5% CO2 for 24hr. For luciferase read, 4uL of ONE-Glo reagent (Promega Corporation, Madison, WI) was added to each well of the assay plates using Flying Reagent Dispenser (FRD, Aurora Discovery, San Diego, CA) and incubated the assay plates at room temperature for 30min. The luminescence signal was quantified using a ViewLux plate reader (Perkin Elmer, Shelton, CT).
# % is scaled to controls: 0 for no effect and ±100 for the full control effect; potency is read from the fitted curve at half-maximal effect.
Compound,activation,Potency
CC1(C)CC(N)CC(C)(C)N1,11.2%,
COC(=O)c1c(C)cc(O)c(C)c1O,,61.1 µM (active)
CC1=C(O)C(=O)CO1,8.66%,
CC(=O)OCC(=O)[C@@]1(O)CC[C@H]2[C@@H]3CCC4=CC(=O)C=C[C@]4(C)[C@H]3[C@@H](O)C[C@@]21C,26.6% [at 42.5 µM],
BrCCOc1ccccc1,-0.635%,
CCCCCCCCCCCC(C)=O,10.3%,
NS(=O)(=O)c1cc2c(cc1C(F)(F)F)NCNS2(=O)=O,-32% [at 42.5 µM],
O=C(OOC(=O)c1ccccc1)c1ccccc1,-9.76% [at 42.5 µM],
Cc1ccccc1C#N,7.25%,
CC(C)(C)C(=O)CC(=O)C(C)(C)C,6.49%,
C/C=C(\C)C=O,-1.45%,
C=CCOC(=O)CCCCCCCC,29.4%,
CC(=O)c1ccc2ccc3ccccc3c2c1,,60.8 µM (active)
CCCCc1ccc(Cl)cc1,-0.341%,
CN1C(CCl)Nc2cc(Cl)c(S(N)(=O)=O)cc2S1(=O)=O (stereo not given),10.3% [at 42.5 µM],
Nc1nc(Cl)cc(Cl)n1,12.5%,
CCCCCCCCCCCCCCCC/C=C/C1CC(=O)OC1=O (stereo not given),-4.61% [at 42.5 µM],
CC[C@@]1(c2ccccc2)NC(=O)N(C)C1=O,-22.3% [at 42.5 µM],
COC(=O)/C=C(\C)CCC=C(C)C,,61.1 µM (active)
CCOC(=O)CC,-0.234%,

Compound,activation,Potency
CC(=O)Nc1ccc(S(=O)(=O)Nc2cc(C)on2)cc1,-9.27% [at 42.5 µM],
C/C=C/C(=O)CCCC,0.132%,
CCC(C)SSC(C)CC (stereo not given),-8.21%,
C/C(Cl)=C/CCl,15.1%,
CCCCC(CC)COC(=O)CC#N (stereo not given),,2.73 µM (active)
CN(C)c1ccncc1,-6.44%,
COc1cc(C(=O)NC2CCCNC2)cc(OC)c1OC (stereo not given),-0.967% [at 42.5 µM],
COc1cc(OC)cc(OC)c1,-4.47% [at 42.5 µM],
CCOC(=O)CN1CCCC1=O,-0.097% [at 42.5 µM],
COC(=O)c1ccccc1Cl,1.76%,
CC(=O)Oc1ccc(C(C)=O)cc1,5.82%,
CCC(C)c1nccnc1OC (stereo not given),8.99%,
CCCCCC(=O)CC,-5.17%,
C[n+]1ccccc1/C=N/O,0.673% [at 42.5 µM],
CC(=O)SCC(CC(=O)c1ccc(C)cc1)C(=O)O (stereo not given),-0.698% [at 42.5 µM],
CC(C)CC(O)Cc1ccccc1 (stereo not given),4.31%,
c1coc(Cn2cccc2)c1,4.77%,
CSC(=O)c1cccc2nnsc12,4.2%,
CC(C)CC(=O)N[C@H](C(=O)N[C@H](C(=O)N[C@@H](CC(C)C)[C@@H](O)CC(=O)N[C@@H](C)C(=O)N[C@@H](CC(C)C)[C@@H](O)CC(=O)O)C(C)C)C(C)C (Isovaleryl-VV[Sta]A[Sta]-OH),-3.91% [at 42.5 µM],
Cc1ccccc1OCC(=O)O,-8.55%,

# — PubChem BioAssay (Tox21)
